A selection: hits, their analogues and other compounds. The true share with any hit is near 2.8%.
Shn3 inh set2: inhibitors of Schnurri-3 3'UTR reporter in osteoblasts. Clone20 osteoblast Shn3 3'UTR firefly luciferase, 24 h. inhibition, % at 12.5 µM. actives 0.52% (n = 360,000);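 active = mean inhibition of at least 75% with every replicate also reaching 75%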
HIV Env fusion: HIV envelope-mediated fusion inhibition | AID 651610 | inhibition, % at 12.3 µM | HeLa-JRFL Env/CEM21 cell fusion, luciferase | actives 1.1% (n = 360,000);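 active = mean replicate inhibition score of at least 50 and every replicate individually at or above 50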
N-glyco inh: N-linked glycosylation inhibition | reporter increase, % at 12.5 µM | AID 588692 | D54 ERlucT glycosylation luciferase reporter, 24 h; percent of 100 nM tunicamycin response | actives 0.23% (n = 360,000);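 active = mean luciferase reporter signal, scaled so untreated is 0 and the glycosylation-blocking control 100, at or above a set limit in every replicate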;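 also: luciferase carries N-glycosylation sites so blocking glycosylation raises the light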
EBV LMP1 NFkB: reduces LMP1-driven NF-kappaB luciferase signal; AID 504558; actives 0.69% (n = 350,000); inhibition, % at 12.5 µM; LMP1-induced NF-kappaB luciferase reporter cells, luminescence; in the data active = inhibition above about 41%
PAX8 inh HTS: PAX8 transcriptional activity inhibition | RMG-I TPO-luciferase reporter, SteadyGlo, 24 h | inhibition, % at 12.6 µM | actives 1.2% (n = 360,000);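 active = mean replicate inhibition at least 60% with every replicate also reaching 60%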;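 also: luciferase light reporting Pax8 driven TPO promoter activity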
NSD2 HMT inh: inhibitors of human histone methyltransferase NSD2; O96028; NSD2 peptide methylation, AlphaScreen, 120 min; inhibition, % at 12.5 µM; actives 0.54% (n = 310,000); AID 743445; in the data active = inhibition above about 50%
Numbers stand for hits.

How did CO[C@@H]1CN(C)C(=O)c2ccc(NC(=O)C3CC3)cc2OC[C@@H](C)N(CCC(F)(F)F)C[C@@H]1C do in these assays?
PAX8 inh HTS: inactive

What do the screens show for `CC(C)(C=O)C1=CC(=O)c2ccccc2C1=O`?
Shn3 inh set2: inactive; HIV Env fusion: inactive; N-glyco inh: inactive; EBV LMP1 NFkB: inactive; PAX8 inh HTS: 65; NSD2 HMT inh: 92

How did CCN(C[C@H]1N[C@@](CC)(C(=O)OC)[C@H]2C(=O)N(Cc3ccccc3)C(=O)[C@@H]12)C(=O)Nc1ccc(C(F)(F)F)cc1 do in these assays?
Shn3 inh set2: inactive; HIV Env fusion: inactive; N-glyco inh: inactive; EBV LMP1 NFkB: inactive; PAX8 inh HTS: inactive

What do the screens show for `CCCN1C[C@@H](C)[C@@H](OC)CN(C)C(=O)c2ccc(NC(=O)Nc3cccc(F)c3)cc2OC[C@H]1C`?
HIV Env fusion: inactive; PAX8 inh HTS: inactive

How did O=C(Cn1ncc(Cl)c(Cl)c1=O)N1CCOCC1 do in these assays?
Shn3 inh set2: inactive; HIV Env fusion: inactive; N-glyco inh: inactive; EBV LMP1 NFkB: inactive; PAX8 inh HTS: inactive; NSD2 HMT inh: inactive

What do the screens show for `O=C(c1sccc1-c1ccccc1)N1CCN(S(=O)(=O)c2ccccc2F)CC1`?
Shn3 inh set2: inactive; HIV Env fusion: 65.8; N-glyco inh: inactive; EBV LMP1 NFkB: inactive; PAX8 inh HTS: inactive; NSD2 HMT inh: inactive

How did C[C@H](CO)N1C[C@H](C)[C@@H](CN(C)Cc2ccccc2C(F)(F)F)OCc2ccccc2-c2ccccc2C1=O do in these assays?
PAX8 inh HTS: inactive

Results for NS(=O)(=O)c1ccc(CCNC(=O)CN2CCN(c3ccc(F)cc3)CC2)cc1 ?
Shn3 inh set2: inactive; HIV Env fusion: 64.1; N-glyco inh: inactive; EBV LMP1 NFkB: inactive; PAX8 inh HTS: inactive; NSD2 HMT inh: inactive

Results for O=C(C[C@@H]1CC[C@@H](NC(=O)CC2CC2)[C@H](CO)O1)NCc1ccc(Cl)cc1 ?
HIV Env fusion: inactive; PAX8 inh HTS: inactive

How did CCCCNc1c(-c2cccc(-c3ccc(OC)cc3)c2)nc2ccc(C)cn12 do in these assays?
Shn3 inh set2: inactive; HIV Env fusion: inactive; N-glyco inh: inactive; EBV LMP1 NFkB: inactive; PAX8 inh HTS: inactive

How did COc1cc(Cn2c3ccc(NC(=O)CCc4ccccc4)cc3c(=O)n2C)ccc1F do in these assays?
Shn3 inh set2: inactive; HIV Env fusion: inactive; N-glyco inh: inactive; PAX8 inh HTS: inactive; NSD2 HMT inh: inactive

What do the screens show for `Cc1ccc(Nc2c(-c3cccnc3)nc3ccc(Br)cn23)cc1`?
Shn3 inh set2: inactive; HIV Env fusion: inactive; N-glyco inh: inactive; EBV LMP1 NFkB: inactive; PAX8 inh HTS: inactive; NSD2 HMT inh: inactive

Results for O=C1N[C@@H](Cc2c[nH]c3ccccc23)COC(=O)[C@H](Cc2ccc(F)cc2)C/C=C\C[C@H]1CC(=O)N(CCO)Cc1ccccc1 ?
Shn3 inh set2: inactive; HIV Env fusion: inactive; N-glyco inh: inactive; EBV LMP1 NFkB: 43.1; PAX8 inh HTS: inactive

Results for CNC[C@@H]1Oc2ccc(NC(=O)CCN3CCOCC3)cc2CC(=O)N([C@H](C)CO)C[C@@H]1C ?
HIV Env fusion: inactive; PAX8 inh HTS: inactive

What do the screens show for `Cc1ccc(-c2nn3c(C)nnc3s2)cc1NC(=O)c1ccc(-c2ccc(Cl)cc2Cl)o1`?
Shn3 inh set2: inactive; HIV Env fusion: 115; N-glyco inh: inactive; EBV LMP1 NFkB: inactive; NSD2 HMT inh: inactive

How did COc1ccc(-n2c(C(C)n3nc(C)c([N+](=O)[O-])c3C)n[nH]c2=S)cc1 (stereo not given) do in these assays?
Shn3 inh set2: inactive; HIV Env fusion: inactive; N-glyco inh: inactive; EBV LMP1 NFkB: inactive; NSD2 HMT inh: inactive

What do the screens show for `C[C@H]1CCCCO[C@H](CN(C)C(=O)Nc2cccc3ccccc23)[C@@H](C)CN([C@@H](C)CO)C(=O)c2cc(NS(=O)(=O)c3ccc(Cl)cc3)ccc2O1`?
HIV Env fusion: inactive; PAX8 inh HTS: 82

How did COc1cc(CC(=O)N(c2ccccc2)c2nc(C)cs2)cc(OC)c1OC do in these assays?
Shn3 inh set2: inactive; HIV Env fusion: inactive; N-glyco inh: inactive; EBV LMP1 NFkB: 51.7; PAX8 inh HTS: inactive; NSD2 HMT inh: inactive

Results for O=C(NCC1CC1)[C@H]1[C@H](CO)[C@H]2Cn3c(ccc(-c4cccc(F)c4)c3=O)[C@H]2N1CC1CCCC1 ?
PAX8 inh HTS: inactive

What do the screens show for `C[C@H](CO)N1C[C@H](C)[C@@H](CN(C)C)Oc2ccc(NS(=O)(=O)c3ccc(F)cc3)cc2C1=O`?
PAX8 inh HTS: inactive

What do the screens show for `COc1cc(-c2cc(NC=O)c3ncc(-c4ccc(C(C)=O)cc4)n3c2)cc(OC)c1OC`?
Shn3 inh set2: inactive; HIV Env fusion: inactive; N-glyco inh: inactive; PAX8 inh HTS: inactive; NSD2 HMT inh: inactive

What do the screens show for `O=C(Nc1ccc(S(=O)(=O)N2CCCC2)cc1)c1ccc([N+](=O)[O-])o1`?
Shn3 inh set2: 91; N-glyco inh: inactive; EBV LMP1 NFkB: inactive; NSD2 HMT inh: inactive

Results for COc1cc(/C=N/N(c2ccccc2)c2ccccc2)ccc1O ?
Shn3 inh set2: inactive; HIV Env fusion: inactive; N-glyco inh: inactive; EBV LMP1 NFkB: inactive; PAX8 inh HTS: inactive

How did CCOC(=O)c1c(NC(=O)C(=O)N/N=C/c2ccccc2O)sc2c1CCCCC2 do in these assays?
Shn3 inh set2: 93.8; N-glyco inh: inactive; EBV LMP1 NFkB: inactive; PAX8 inh HTS: inactive; NSD2 HMT inh: inactive

Results for CC[C@H](C)[C@@H](C(=O)NCCCCCCCCCCC(=O)N1CCN(C(=O)OC(C)(C)C)CC1)n1cc(CCCCCNC(=O)OC(C)(C)C)nn1 ?
Shn3 inh set2: 89.4; HIV Env fusion: inactive; N-glyco inh: inactive; EBV LMP1 NFkB: inactive; PAX8 inh HTS: 63.0

What do the screens show for `Cc1noc(C)c1S(=O)(=O)N(C)C[C@@H]1OCCCC[C@@H](C)Oc2ccc(NS(=O)(=O)c3ccc(Cl)cc3)cc2C(=O)N([C@H](C)CO)C[C@@H]1C`?
HIV Env fusion: inactive; PAX8 inh HTS: inactive

Results for Cc1ccc(S(=O)(=O)Nc2ccc3c(c2)C(=O)N([C@H](C)CO)C[C@H](C)[C@@H](CN(C)Cc2ccc(C(F)(F)F)cc2)OCCCC[C@H](C)O3)cc1 ?
HIV Env fusion: inactive; PAX8 inh HTS: 97

Results for Cc1ccc(C)c(OCCC(=O)OCC(=O)Nc2cc(S(=O)(=O)N3CCOCC3)ccc2C)c1 ?
Shn3 inh set2: inactive; HIV Env fusion: inactive; N-glyco inh: inactive; EBV LMP1 NFkB: inactive; PAX8 inh HTS: inactive; NSD2 HMT inh: inactive

Results for CCCCN1C=CC(=C2C(=O)c3ccccc3C2=O)C=C1 ?
Shn3 inh set2: 91; HIV Env fusion: 84; N-glyco inh: inactive; EBV LMP1 NFkB: 75; PAX8 inh HTS: 82; NSD2 HMT inh: inactive

How did NC(=S)NCc1cccnc1 do in these assays?
Shn3 inh set2: inactive; HIV Env fusion: inactive; N-glyco inh: inactive; EBV LMP1 NFkB: inactive; PAX8 inh HTS: inactive; NSD2 HMT inh: inactive

Results for Cc1cc(SCC(=O)N/N=C/c2ccc(O)cc2O)c(C)cc1Br ?
Shn3 inh set2: 93; HIV Env fusion: inconclusive; N-glyco inh: inactive; EBV LMP1 NFkB: inactive; PAX8 inh HTS: inactive; NSD2 HMT inh: inactive

Bioassay records: PubChem, Broad Institute
